{
  "source": "PubChem BioAssay AID720486",
  "about": "(Milwaukee Institute for Drug Discovery, 2013)",
  "note": "Some of the results follow. Activity calls are given as the source filed them.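 The calls were made as follows: active = inhibition of at least 50%; inactive = the rest.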",
  "data": [
    {"biological_target": "Single-stranded DNA-binding protein (Escherichia coli (strain K12)) (UniProt P0AGE0)", "sequence (P0AGE0 whole entry, looked up)": "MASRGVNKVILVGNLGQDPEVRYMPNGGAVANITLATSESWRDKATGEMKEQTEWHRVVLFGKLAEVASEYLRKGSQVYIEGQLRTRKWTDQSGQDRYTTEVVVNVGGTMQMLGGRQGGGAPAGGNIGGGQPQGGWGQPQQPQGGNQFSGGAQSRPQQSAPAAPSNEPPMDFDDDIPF", "assay": "disruption of SSB binding to ssDNA – biochemical, fluorescence polarization, selected ChemBridge compounds, counter-screen for HCV NS3 helicase inhibitor project (AID 720486);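 also: displacers lower Cy5 polarization so higher inhibition means more SSB displaced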", "conditions": "E. coli SSB binding Cy5-dT15, fluorescence polarization; at 100 µM; active compounds read high", "values": [
      {"smiles": "COc1ccc(N2C(=O)C=CC2=O)c([N+](=O)[O-])c1", "inhibition": "-5.58% (inactive)"},
      {"smiles": "O=C1NC(=O)C(=Cc2cc([N+](=O)[O-])cc(Br)c2O)C(=O)N1", "inhibition": "51.5% (active)"},
      {"smiles": "CC(C)(C)N1C(=O)NC(=O)C(=Cc2cccs2)C1=O", "inhibition": "11.4% (inactive)"},
      {"smiles": "COc1ccc(C(=O)Oc2ccc3oc(=O)cc(C)c3c2)cc1OC", "inhibition": "12.6% (inactive)"},
      {"smiles": "O=c1c2c(nc3cc(-c4cccc(F)c4)[nH]n13)CCS2", "inhibition": "84.2% (active)"},
      {"smiles": "O=C(NC(=S)Nc1ccc(-c2nc3cc(Cl)ccc3o2)cc1)c1ccco1", "inhibition": "19.9% (inactive)"},
      {"smiles": "CCN(CC)c1ccc(C=C2C(=O)N(C)C(=O)N(C)C2=O)c(O)c1", "inhibition": "30.8% (inactive)"},
      {"smiles": "COc1cc(/C(O)=C(\\C#N)c2nc3ccccc3n2C)cc(OC)c1OC", "inhibition": "10.2% (inactive)"},
      {"smiles": "COc1cc(C=C2C(=O)NC(=O)NC2=O)ccc1OCCOc1ccc([N+](=O)[O-])cc1", "inhibition": "19.9% (inactive)"},
      {"smiles": "N#Cc1c(N)nc2sc(C(=O)Nc3ccccc3)c(N)c2c1-c1ccco1", "inhibition": "16.3% (inactive)"},
      {"smiles": "Cc1ccc(C(=O)NCCNc2ccc([N+](=O)[O-])cc2)cc1", "inhibition": "34.5% (inactive)"},
      {"smiles": "CCOc1ccc(C=C2C(=O)NC(=O)NC2=O)cc1Cl", "inhibition": "19.9% (inactive)"},
      {"smiles": "C=CCN1C(=O)/C(=C\\c2cc(OC)c(O)c([N+](=O)[O-])c2)C(=O)NC1=S", "inhibition": "98.8% (active)"},
      {"smiles": "Cc1ccc(C(=O)C[n+]2cc(-c3ccccc3)n3c2CCCCC3)cc1", "inhibition": "5.34% (inactive)"},
      {"smiles": "CCN(CC)c1ccc(NC(=O)/C(=C\\c2ccccc2)NC(C)=O)cc1", "inhibition": "55.1% (active)"}
    ]}
  ]
}
